In PubChem BioAssay (Tox21):
Records with an inconclusive call do not appear. Activity calls are given as the source filed them. Unless noted, calls follow the shape of the full dose curve.

What was measured:
[1] = Nuclear factor erythroid 2-related factor 2/antioxidant responsive element (Nrf2/ARE) small molecule agonists: qHTS cell viability counter screen in human keratinocytes (AID 1919968; active = well fitted curve in the direction sought with a large enough effect in the repeat runs; an effect the other way counts as inactive or inconclusive; also: nearly all actives have a fitted effect of over 55% in size)
Method in brief: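 Viability counter-screen: KeratinoSens reporter cells, DMSO-delivered compounds, 23 h at 37 C, CellTiter-Fluor fluorescence.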

[2] = biological target: Gonadotropin-releasing hormone receptor (Homo sapiens) (UniProt P30968); test: Human gonadotropin-releasing hormone receptor (GnRHR) small molecule agonists, calcium flux assay in GnRHR-HEK293 cells (AID 1920063); also: nearly all actives have a fitted effect of over 35% in size
Sequence of Gonadotropin-releasing hormone receptor (Homo sapiens) (P30968 whole entry, looked up): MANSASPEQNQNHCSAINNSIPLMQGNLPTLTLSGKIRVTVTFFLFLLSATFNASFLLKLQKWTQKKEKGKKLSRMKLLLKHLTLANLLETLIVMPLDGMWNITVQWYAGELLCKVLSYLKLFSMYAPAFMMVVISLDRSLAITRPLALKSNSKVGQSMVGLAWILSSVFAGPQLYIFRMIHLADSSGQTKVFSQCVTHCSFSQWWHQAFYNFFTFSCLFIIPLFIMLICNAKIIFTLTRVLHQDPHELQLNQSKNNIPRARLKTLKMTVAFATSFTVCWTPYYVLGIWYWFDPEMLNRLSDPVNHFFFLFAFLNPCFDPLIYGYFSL
Method in brief: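 Tox21-format agonist screen using human GnRHR-expressing HEK293 cells and a fluorescent calcium dye; kinetic 3-min fluorescence reading after compound addition, 15-point concentration series run in triplicate.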

[3] = biological target: KiSS-1 receptor (Homo sapiens) (UniProt Q969F8); test: Human kisspeptin (KISS1R) small molecule agonists, calcium flux assay in KISS1R-HEK293 cells (AID 1920064; active = well fitted curve in the direction sought with a large enough effect in the repeat runs; an effect the other way counts as inactive or inconclusive)
Sequence of KiSS-1 receptor (Homo sapiens) (Q969F8 whole entry, looked up): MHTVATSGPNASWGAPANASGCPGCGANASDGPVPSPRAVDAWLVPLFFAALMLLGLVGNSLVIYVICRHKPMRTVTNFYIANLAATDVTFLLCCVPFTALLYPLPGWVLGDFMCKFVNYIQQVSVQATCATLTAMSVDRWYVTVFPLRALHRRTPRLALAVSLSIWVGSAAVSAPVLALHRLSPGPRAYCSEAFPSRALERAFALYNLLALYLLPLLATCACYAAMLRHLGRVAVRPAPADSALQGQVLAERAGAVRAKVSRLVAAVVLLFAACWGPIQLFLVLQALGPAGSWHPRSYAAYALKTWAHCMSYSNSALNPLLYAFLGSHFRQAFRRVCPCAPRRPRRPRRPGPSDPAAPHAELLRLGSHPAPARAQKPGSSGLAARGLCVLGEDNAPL
Method in brief: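 Intracellular calcium mobilization in KISS1R-HEK293 cells was recorded by fluorescence (Ex/Em 480/540) for 3 min following compound addition to cells pre-loaded 1 h with calcium dye.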

[4] = G protein-coupled receptor (GPCR) small molecule agonists, calcium flux assay: HEK293 wild type cell line counter screen (AID 1920065)
Method in brief: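 In this agonist-mode screen, ATP is the positive control and DMSO the vehicle. Cells grow 18 h before a 1 h dye incubation at 37 C; signal is taken at Ex/Em 480/540 over 3 min.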

[5] = p53 small molecule agonists, cell-based qHTS assay with rat liver microsomes (AID 1963578)
Method in brief: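 With rat liver microsomes and NADPH present (0.5 mg/mL final each), p53RE-bla cells are treated with compound for 16 h at 37 C. LiveBLAzer detection mixture is then applied for 2 h at room temperature in the dark.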

[6] = p53 small molecule agonists, cell-based qHTS assay with human liver microsomes: qHTS cell viability counter screen (AID 1963579); also: nearly all actives have a fitted effect of over 45% in size
Method in brief: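 In this multiplexed counter screen, the reporter plates were subsequently treated with CellTiter-Glo so that cell viability, reflected by luminescence, could be recorded for p53RE-bla cells dosed 16 h with compounds under microsomal activation (HLM and NADPH).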

[7] = p53 small molecule agonists, cell-based qHTS assay with rat liver microsomes: qHTS cell viability counter screen (AID 1963580); also: nearly all actives have a fitted effect of over 45% in size
Method in brief: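 Intracellular ATP, by CellTiter-Glo luminescence, defines viability. HCT-116 p53RE-bla cells, 4,000 per well, were compound-treated in the presence of rat liver microsomes and NADPH for 16 h at 37 C.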

[8] = cAMP Responsive Elements (CRE) small molecule antagonists, cell-based qHTS assay (AID 1963591; active = well fitted inhibition curve with a large enough effect in the signal ratio in the repeat runs, not every such curve was filed as active; the % refers to the signal ratio)
Method in brief: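 qHTS in CRE-bla HEK 293T cells: compound in DMSO, then 0.25 uM NKH477 (final), 3 h at 37 °C/5% CO2; beta-lactamase FRET read-out after 2 h substrate incubation.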

[9] = biological target: Beta-2 adrenergic receptor (Homo sapiens) (UniProt P07550); test: Adrenergic beta2 receptor (ADRB2) small molecule antagonists, cell-based qHTS assay (AID 1963592); also: series mostly up to about 92 µM; nearly all actives have a fitted effect of over 50% in size
Sequence of Beta-2 adrenergic receptor (Homo sapiens) (P07550 whole entry, looked up): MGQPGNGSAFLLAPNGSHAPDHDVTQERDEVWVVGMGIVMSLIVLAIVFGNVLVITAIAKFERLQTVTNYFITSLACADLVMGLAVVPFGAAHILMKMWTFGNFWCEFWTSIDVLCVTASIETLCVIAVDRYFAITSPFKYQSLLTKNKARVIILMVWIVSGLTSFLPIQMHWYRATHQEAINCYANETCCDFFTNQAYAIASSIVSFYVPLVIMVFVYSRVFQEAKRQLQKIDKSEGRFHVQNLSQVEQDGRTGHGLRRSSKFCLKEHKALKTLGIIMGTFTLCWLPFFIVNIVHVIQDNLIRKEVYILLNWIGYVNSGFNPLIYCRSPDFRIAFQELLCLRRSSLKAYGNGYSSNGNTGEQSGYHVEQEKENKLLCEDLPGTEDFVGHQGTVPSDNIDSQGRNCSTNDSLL
Method in brief: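 Cells (CHO, stable ADRB2 overexpression) incubated 18-20hr at 37C; compounds added from DMSO; agonist mix (1nM isoproterenol, 100uM IBMX, 25uM Ro-20-1724) added; 0.5hr RT; d2-cAMP and anti-cAMP-cryptate added; 1hr RT; 665/615 nm read.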

[10] = biological target: Beta-2 adrenergic receptor (Homo sapiens) (UniProt P07550); test: Adrenergic beta2 receptor (ADRB2) small molecule agonists, cell-based qHTS assay (AID 1963593);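 also: CHO cells stably overexpressing human ADRB2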
Method in brief: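 CHO cells stably over-expressing ADRB2 were plated overnight at 37C, then dosed with compounds plus a stimulation mix containing 100uM IBMX and 25uM Ro-20-1724 for 0.5hr at room temperature. cAMP was measured by HTRF competition, 1hr.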

[11] = biological target: D(2) dopamine receptor (Homo sapiens) (UniProt P14416); test: Dopamine D2 receptor (DRD2) small molecule agonists, cell-based qHTS assay (AID 1963594); also: nearly all actives have a fitted effect of over 35% in size
Sequence of D(2) dopamine receptor (Homo sapiens) (P14416 whole entry, looked up): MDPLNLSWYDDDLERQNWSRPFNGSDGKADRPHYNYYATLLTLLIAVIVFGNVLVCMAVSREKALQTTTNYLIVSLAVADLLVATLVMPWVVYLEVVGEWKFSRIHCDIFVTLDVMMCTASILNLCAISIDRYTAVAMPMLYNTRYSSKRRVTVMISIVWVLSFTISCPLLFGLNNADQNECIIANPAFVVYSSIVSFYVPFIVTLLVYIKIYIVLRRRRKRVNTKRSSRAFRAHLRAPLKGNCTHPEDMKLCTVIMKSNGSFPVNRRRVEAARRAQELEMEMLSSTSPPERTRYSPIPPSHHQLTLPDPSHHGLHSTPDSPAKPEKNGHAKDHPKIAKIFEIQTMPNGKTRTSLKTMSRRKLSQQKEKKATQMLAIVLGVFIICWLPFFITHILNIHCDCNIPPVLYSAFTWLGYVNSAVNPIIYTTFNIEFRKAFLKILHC
Method in brief: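 cAMP accumulation in DRD2-HEK293 cells measured by HTRF after 1 h detection; compounds added 10 min before NKH477 (200nM […]) forskolin-analogue stimulation, 30 min at room temperature, with Ro20-1724 present at 0.1 mM final.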

[12] = biological target: D(2) dopamine receptor (Homo sapiens) (UniProt P14416); test: Dopamine D2 receptor (DRD2) small molecule antagonists, cell-based qHTS assay (AID 1963595; active = well fitted inhibition curve with a large enough effect in the signal ratio in the repeat runs, with a control signal flat; the % refers to the signal ratio)
Method in brief: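 Stable D2 receptor HEK293 line, 24 h after seeding. Compound preincubated 10 min, then quinpirole (12 nM) with forskolin analogue NKH477 (200 nM), 30 min, room temperature. Detection by time-resolved FRET of cAMP.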

[13] = p53 small molecule agonists, cell-based qHTS assay: qHTS cell viability counter screen (AID 1963581); also: nearly all actives have a fitted effect of over 45% in size
Method in brief: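 Compounds are pinned onto HCT-116 p53RE-bla cells and left 16 h at 37 C. Following the reporter FRET read, ATP is quantified by CellTiter-Glo luminescence after 30 min at room temperature.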

[14] = cAMP Responsive Elements (CRE) small molecule agonists, cell-based qHTS assay (AID 1963590)
Method in brief: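 FRET-based beta-lactamase readout (LiveBLAzer B/G, 2 h RT) quantified CRE activation in HEK 293T CRE-bla cells after 3 h treatment with DMSO-dissolved compounds.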

[15] = p53 small molecule agonists, cell-based qHTS assay with human liver microsomes (AID 1963577);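 also: p53 response element beta-lactamase reporter cells with liver microsomes plus NADPH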
Method in brief: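 16 h, 37 C exposure of p53RE-bla cells to compounds with human liver microsomes and NADPH (0.5 mg/mL final each); detection via LiveBLAzer mixture, 2 h dark at room temperature.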

[16] = p53 small molecule agonists, cell-based qHTS assay (AID 1963582; active = well fitted activation curve with a large enough effect in the signal ratio in the repeat runs, not every such curve was filed as active; the % refers to the signal ratio)
Method in brief: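 Agonist activity was scored from beta-lactamase FRET fluorescence in p53RE-bla cells treated 16 h at 37 C with compounds in DMSO, substrate incubation being 2 h at room temperature.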

[17] = biological target: 5-hydroxytryptamine receptor 2A (Homo sapiens) (UniProt P28223); test: 5-hydroxytryptamine receptor 2A (HTR2A) small molecule antagonists, cell-based qHTS assay (AID 1963586); also: nearly all actives have a fitted effect of over 45% in size; also: potency is read from the fitted curve at half-maximal effect
Sequence of 5-hydroxytryptamine receptor 2A (Homo sapiens) (P28223 whole entry, looked up): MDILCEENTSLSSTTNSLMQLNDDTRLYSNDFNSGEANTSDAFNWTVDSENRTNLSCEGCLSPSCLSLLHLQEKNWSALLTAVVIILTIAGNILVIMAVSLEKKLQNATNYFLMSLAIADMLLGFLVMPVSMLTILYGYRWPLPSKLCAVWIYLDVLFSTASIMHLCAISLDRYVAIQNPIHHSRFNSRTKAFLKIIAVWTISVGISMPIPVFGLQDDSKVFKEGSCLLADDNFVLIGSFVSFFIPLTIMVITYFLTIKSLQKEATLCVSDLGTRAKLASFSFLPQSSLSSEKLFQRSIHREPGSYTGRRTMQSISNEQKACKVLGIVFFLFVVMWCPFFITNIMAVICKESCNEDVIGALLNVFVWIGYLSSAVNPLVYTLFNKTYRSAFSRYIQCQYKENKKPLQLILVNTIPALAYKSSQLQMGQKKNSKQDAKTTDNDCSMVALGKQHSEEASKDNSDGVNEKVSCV
Method in brief: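 Antagonist-mode intracellular calcium assay: DOI (4 nM) added after 5 min compound pre-incubation at room temperature to dye-loaded HTR2A-CHO cells. Fluorescence followed for 3 min, sampled every second.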

[18] = biological target: 5-hydroxytryptamine receptor 2A (Homo sapiens) (UniProt P28223); test: 5-hydroxytryptamine receptor 2A (HTR2A) small molecule agonists, cell-based qHTS assay (AID 1963587); also: nearly all actives have a fitted effect of over 30% in size
Method in brief: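 Kinetic calcium-flux fluorescence (2 min, 1 sec intervals) after compound addition in agonist mode. HTR2A-CHO cells were cultured 18 h, then dye-loaded 1 h at 37 C.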

[19] = biological target: Muscarinic acetylcholine receptor M1 (Homo sapiens) (UniProt P11229); test: Cholinergic receptor muscarinic 1 (CHRM1) small molecule antagonists, cell-based qHTS assay (AID 1963588); also: nearly all actives have a fitted effect of over 40% in size
Sequence of Muscarinic acetylcholine receptor M1 (Homo sapiens) (P11229 whole entry, looked up): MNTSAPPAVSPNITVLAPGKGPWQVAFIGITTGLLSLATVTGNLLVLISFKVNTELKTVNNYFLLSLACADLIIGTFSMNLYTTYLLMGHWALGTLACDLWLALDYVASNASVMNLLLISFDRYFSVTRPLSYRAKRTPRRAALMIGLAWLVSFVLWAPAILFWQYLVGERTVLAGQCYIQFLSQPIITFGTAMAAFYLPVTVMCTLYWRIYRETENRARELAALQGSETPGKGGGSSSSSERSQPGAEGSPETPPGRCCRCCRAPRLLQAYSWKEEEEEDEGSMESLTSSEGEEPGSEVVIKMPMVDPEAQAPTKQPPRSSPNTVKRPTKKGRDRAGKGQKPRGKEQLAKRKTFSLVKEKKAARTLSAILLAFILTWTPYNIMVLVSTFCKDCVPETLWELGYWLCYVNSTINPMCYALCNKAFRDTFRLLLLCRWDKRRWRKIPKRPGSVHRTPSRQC
Method in brief: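 CHRM1-CHO calcium-flux assay, antagonist mode. Cells were seeded 18 h, dye-loaded 1 h at 37 C and given compound for 5 min at RT, then acetylcholine was added at 50nM. FDSS fluorescence was read 3 min; 15 concentrations, three runs.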

[20] = biological target: Muscarinic acetylcholine receptor M1 (Homo sapiens) (UniProt P11229); test: Cholinergic receptor muscarinic 1 (CHRM1) small molecule agonists, cell-based qHTS assay (AID 1963589); also: nearly all actives have a fitted effect of over 35% in size
Method in brief: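 Stable CHRM1-CHO cells (human receptor) were incubated 18 h, dye-loaded for 1 h at 37 C and exposed to test compounds for agonist activity, with calcium-dependent fluorescence followed kinetically.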
% is scaled to controls: 0 for no effect and ±100 for the full control effect.

CCCSc1ccc2nc(NC(=O)OC)[nH]c2c1
inactive: Potency [1] | Potency [2] | Potency [3] | Potency [4] | Potency [5] | Potency [6] | Potency [7] | Potency [8] | Potency [9] | Potency [10] | Potency [11] | Potency [12]

CCN(CC)CCNC(=O)c1ccc(N)cc1
inactive: Potency [1] | Potency [2] | Potency [3] | Potency [4] | Potency [6] | Potency [7] | Potency [13] | Potency [14] | Potency [8] | Potency [9] | Potency [10] | Potency [11] | Potency [12]

CCC(=O)CC
inactive: Potency [1] | Potency [2] | Potency [3] | Potency [15] | Potency [5] | Potency [6] | Potency [7] | Potency [13] | Potency [16] | Potency [17] | Potency [18] | Potency [19] | Potency [20] | Potency [14] | Potency [8] | Potency [9] | Potency [10] | Potency [11] | Potency [12]

COc1ccc(COC(C)=O)cc1
inactive: Potency [1] | Potency [2] | Potency [3] | Potency [4] | Potency [6] | Potency [7] | Potency [13] | Potency [17] | Potency [18] | Potency [19] | Potency [20] | Potency [14] | Potency [8] | Potency [10] | Potency [11] | Potency [12]

O=C1CCCCC1
inactive: Potency [1] | Potency [2] | Potency [3] | Potency [4] | Potency [6] | Potency [7] | Potency [17] | Potency [18] | Potency [19] | Potency [20] | Potency [14] | Potency [8] | Potency [9] | Potency [10] | Potency [11] | Potency [12]

NCCNCCNCCNCCN
inactive: Potency [1] | Potency [2] | Potency [3] | Potency [4] | Potency [6] | Potency [7] | Potency [13] | Potency [17] | Potency [18] | Potency [19] | Potency [20] | Potency [14] | activity change, negative = inhibition [8] -9.22% [at 8.39 µM] | Potency [11] | Potency [12]

CCC(C)(C)C1CCC(=O)CC1
inactive: Potency [2] | Potency [3] | Potency [4] | Potency [15] | Potency [5] | Potency [6] | Potency [7] | Potency [13] | Potency [16] | Potency [17] | Potency [18] | Potency [19] | Potency [20] | Potency [14] | Potency [8] | Potency [9] | Potency [10] | Potency [11] | Potency [12]

CC(C)C1CCC(O)CC1 (stereo not given)
inactive: Potency [2] | Potency [3] | Potency [4] | Potency [15] | Potency [5] | Potency [6] | Potency [7] | Potency [13] | Potency [16] | Potency [17] | Potency [18] | Potency [19] | Potency [20] | Potency [14] | Potency [8] | Potency [9] | Potency [10] | Potency [12]

NC(=O)c1ccccc1N
inactive: Potency [2] | Potency [3] | Potency [4] | Potency [15] | Potency [5] | Potency [6] | Potency [7] | Potency [13] | Potency [16] | Potency [17] | Potency [18] | Potency [19] | Potency [20] | Potency [14] | Potency [8] | Potency [9] | Potency [10] | Potency [11] | Potency [12]

CCCc1ccccc1
inactive: Potency [2] | Potency [3] | Potency [4] | Potency [15] | Potency [5] | Potency [6] | Potency [7] | Potency [16] | Potency [17] | Potency [18] | Potency [19] | Potency [20] | Potency [14] | Potency [8] | Potency [9] | Potency [10] | Potency [11] | Potency [12]

COc1ccc2cc(C=O)ccc2c1
inactive: Potency [2] | Potency [3] | Potency [4] | Potency [15] | Potency [5] | Potency [6] | Potency [7] | Potency [13] | Potency [16] | Potency [17] | Potency [18] | Potency [19] | Potency [20] | Potency [14] | Potency [8] | Potency [9] | Potency [10] | Potency [12]

Cc1ncsc1CCO
inactive: Potency [2] | Potency [3] | Potency [4] | Potency [15] | Potency [5] | Potency [6] | Potency [7] | Potency [13] | Potency [16] | Potency [17] | Potency [18] | Potency [20] | Potency [14] | Potency [8] | Potency [9] | Potency [10] | Potency [11] | Potency [12]

OC/C=C/CO
inactive: Potency [2] | Potency [3] | Potency [4] | Potency [15] | Potency [5] | Potency [6] | Potency [7] | Potency [13] | Potency [16] | Potency [17] | Potency [18] | Potency [19] | Potency [20] | Potency [14] | Potency [9] | Potency [10] | Potency [11] | Potency [12]

Cc1ccc2n[nH]nc2c1
inactive: Potency [2] | Potency [3] | Potency [4] | Potency [15] | Potency [5] | Potency [6] | Potency [7] | Potency [13] | Potency [16] | Potency [17] | Potency [18] | Potency [19] | Potency [20] | Potency [14] | Potency [8] | Potency [9] | Potency [10] | Potency [11] | Potency [12]

CCCCCCCCN(C)C
inactive: Potency [2] | Potency [3] | Potency [4] | Potency [15] | Potency [5] | Potency [6] | Potency [7] | Potency [13] | Potency [16] | Potency [17] | Potency [18] | Potency [19] | Potency [20] | Potency [14] | Potency [8] | Potency [9] | Potency [10] | Potency [11] | Potency [12]

COc1cc(CCC(C)=O)ccc1O
inactive: Potency [2] | Potency [3] | Potency [4] | Potency [15] | Potency [5] | Potency [6] | Potency [7] | Potency [13] | Potency [16] | Potency [18] | Potency [20] | Potency [14] | Potency [8] | Potency [9] | Potency [10] | Potency [11] | Potency [12]
active: Potency [17] 3.75 µM
